Data taken from publication PMC7862700, “An all-to-all approach to the identification of sequence-specific readers for epigenetic DNA modifications on cytosine”.

Experiments:
Assay in all cases: DAPPL (digital affinity profiling via proximity ligation, sequencing); 10 mM Tris-HCl pH 7.5, 50 mM NaCl, 1 mM DTT, 4% glycerol, room temperature, 30 min; GST-TFs on glutathione beads, 16-mer random dsDNA library, 0.1% formaldehyde crosslink after washing; high values mean tight binding
FLI1 = target: T1, FLI1 (Homo sapiens, UniProt Q01543 1-452); conditions: protein: recombinant; tags: N-terminal GST; dsDNA, one strand shown
T1 sequence: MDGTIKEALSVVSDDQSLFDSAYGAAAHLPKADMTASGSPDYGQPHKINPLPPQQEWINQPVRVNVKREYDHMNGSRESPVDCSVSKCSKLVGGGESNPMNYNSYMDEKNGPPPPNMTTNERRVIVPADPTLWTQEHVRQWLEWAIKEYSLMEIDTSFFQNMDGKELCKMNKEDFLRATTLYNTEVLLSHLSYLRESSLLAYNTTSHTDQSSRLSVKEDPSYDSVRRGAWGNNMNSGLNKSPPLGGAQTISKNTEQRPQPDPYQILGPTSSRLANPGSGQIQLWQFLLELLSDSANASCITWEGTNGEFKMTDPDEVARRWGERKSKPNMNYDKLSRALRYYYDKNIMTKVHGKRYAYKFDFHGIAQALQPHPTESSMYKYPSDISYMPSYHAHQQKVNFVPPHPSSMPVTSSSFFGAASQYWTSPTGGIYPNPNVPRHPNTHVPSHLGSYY
In short: (§1)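 Human transcription factors were made in yeast as GST fusions, captured on glutathione beads and barcoded with DNA. With a tag-only sample included, the pool was incubated with 200 nmole of a random double-stranded 16-mer DNA library in Tris/NaCl/DTT/glycerol buffer at room temperature for 30 min, then crosslinked with 0.1% formaldehyde after washing, ligated by proximity, amplified and sequenced. For binding signal, each hexamer's read frequency for a factor is divided by its frequency for the tag-only sample.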

ELK1 = target: T2, ELK1 (Homo sapiens, UniProt P19419 1-428); conditions: protein: recombinant; tags: N-terminal GST; dsDNA, one strand shown
T2 sequence: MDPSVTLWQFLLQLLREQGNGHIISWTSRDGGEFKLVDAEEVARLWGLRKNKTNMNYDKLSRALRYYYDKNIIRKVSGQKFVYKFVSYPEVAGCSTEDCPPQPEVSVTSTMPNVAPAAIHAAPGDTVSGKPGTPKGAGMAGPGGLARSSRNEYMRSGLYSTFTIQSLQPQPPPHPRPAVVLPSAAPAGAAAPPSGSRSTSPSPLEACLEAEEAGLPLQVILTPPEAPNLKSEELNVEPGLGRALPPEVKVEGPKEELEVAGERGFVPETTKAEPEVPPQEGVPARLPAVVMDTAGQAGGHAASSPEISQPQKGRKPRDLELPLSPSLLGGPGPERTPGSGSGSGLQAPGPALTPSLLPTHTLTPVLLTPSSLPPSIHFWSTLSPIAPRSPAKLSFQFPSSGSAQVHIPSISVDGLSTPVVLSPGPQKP
In short: as §1

GABPA = target: T3, GABPA (Homo sapiens, UniProt Q06546 1-454); conditions: protein: recombinant; tags: N-terminal GST; dsDNA, one strand shown
T3 sequence: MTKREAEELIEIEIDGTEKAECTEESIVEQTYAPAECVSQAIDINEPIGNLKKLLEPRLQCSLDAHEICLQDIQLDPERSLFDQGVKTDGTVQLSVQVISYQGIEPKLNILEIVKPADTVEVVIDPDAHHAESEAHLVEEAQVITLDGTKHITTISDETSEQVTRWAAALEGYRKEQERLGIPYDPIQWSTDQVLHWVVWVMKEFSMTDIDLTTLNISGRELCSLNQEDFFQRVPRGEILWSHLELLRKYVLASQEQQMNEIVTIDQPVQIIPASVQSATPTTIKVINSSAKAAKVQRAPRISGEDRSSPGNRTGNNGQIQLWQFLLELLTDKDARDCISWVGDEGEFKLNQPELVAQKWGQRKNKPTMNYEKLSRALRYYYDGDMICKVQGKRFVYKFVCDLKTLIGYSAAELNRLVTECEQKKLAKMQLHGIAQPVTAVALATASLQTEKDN
In short: as §1

ERG = target: T4, ERG (Homo sapiens, UniProt P11308 1-479); conditions: protein: recombinant; tags: N-terminal GST; dsDNA, one strand shown
T4 sequence: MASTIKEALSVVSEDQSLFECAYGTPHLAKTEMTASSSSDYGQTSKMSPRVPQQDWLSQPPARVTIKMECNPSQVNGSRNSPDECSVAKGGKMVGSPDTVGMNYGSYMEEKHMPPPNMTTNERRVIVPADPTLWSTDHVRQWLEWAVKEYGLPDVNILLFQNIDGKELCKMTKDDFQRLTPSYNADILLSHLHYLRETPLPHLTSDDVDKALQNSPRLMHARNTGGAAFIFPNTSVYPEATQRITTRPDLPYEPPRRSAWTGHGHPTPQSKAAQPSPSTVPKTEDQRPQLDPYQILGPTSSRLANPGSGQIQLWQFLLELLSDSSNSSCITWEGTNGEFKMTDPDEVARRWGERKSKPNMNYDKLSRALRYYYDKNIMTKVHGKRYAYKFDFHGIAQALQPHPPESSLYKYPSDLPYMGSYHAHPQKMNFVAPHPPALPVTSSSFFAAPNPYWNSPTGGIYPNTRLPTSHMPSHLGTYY
In short: as §1

ELF1 = ELF1 (Homo sapiens, UniProt P32519 1-619); conditions: protein: recombinant; tags: N-terminal GST; dsDNA, one strand shown
Sequence of ELF1 (P32519 whole entry): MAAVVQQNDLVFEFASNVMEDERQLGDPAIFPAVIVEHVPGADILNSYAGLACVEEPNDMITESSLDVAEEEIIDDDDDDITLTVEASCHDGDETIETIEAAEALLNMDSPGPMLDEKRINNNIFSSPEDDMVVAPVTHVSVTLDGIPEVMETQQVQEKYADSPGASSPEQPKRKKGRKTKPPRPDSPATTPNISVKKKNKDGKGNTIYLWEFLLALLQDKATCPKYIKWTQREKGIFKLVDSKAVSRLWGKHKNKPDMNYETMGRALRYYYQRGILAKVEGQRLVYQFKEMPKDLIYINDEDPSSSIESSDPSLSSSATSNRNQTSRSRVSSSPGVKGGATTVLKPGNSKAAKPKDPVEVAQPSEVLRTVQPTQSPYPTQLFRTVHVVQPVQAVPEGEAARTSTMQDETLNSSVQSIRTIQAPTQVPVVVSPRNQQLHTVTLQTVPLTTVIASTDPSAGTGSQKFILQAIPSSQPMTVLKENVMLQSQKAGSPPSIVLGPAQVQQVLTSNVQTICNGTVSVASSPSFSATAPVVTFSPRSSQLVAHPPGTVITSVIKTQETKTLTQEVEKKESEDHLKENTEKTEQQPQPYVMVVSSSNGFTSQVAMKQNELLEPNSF
In short: as §1

EHF = target: T5, EHF (Homo sapiens, UniProt Q9NZC4 1-300); conditions: protein: recombinant; tags: N-terminal GST; dsDNA, one strand shown
T5 sequence: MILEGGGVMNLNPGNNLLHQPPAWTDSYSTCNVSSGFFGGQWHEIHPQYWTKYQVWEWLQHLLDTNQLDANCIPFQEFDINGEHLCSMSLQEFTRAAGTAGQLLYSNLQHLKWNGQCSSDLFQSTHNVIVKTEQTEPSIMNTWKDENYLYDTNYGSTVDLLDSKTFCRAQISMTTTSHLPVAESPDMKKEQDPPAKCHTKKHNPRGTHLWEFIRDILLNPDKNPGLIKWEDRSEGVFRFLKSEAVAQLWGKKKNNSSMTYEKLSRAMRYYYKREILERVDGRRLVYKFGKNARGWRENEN
In short: as §1

SPI1 = SPI1 (Homo sapiens, UniProt P17947 1-270); conditions: protein: recombinant; tags: N-terminal GST; dsDNA, one strand shown
In short: as §1

SPIB = SPIB (Homo sapiens, UniProt Q01892 1-262); conditions: protein: recombinant; tags: N-terminal GST; dsDNA, one strand shown
Sequence of SPIB (Q01892 whole entry): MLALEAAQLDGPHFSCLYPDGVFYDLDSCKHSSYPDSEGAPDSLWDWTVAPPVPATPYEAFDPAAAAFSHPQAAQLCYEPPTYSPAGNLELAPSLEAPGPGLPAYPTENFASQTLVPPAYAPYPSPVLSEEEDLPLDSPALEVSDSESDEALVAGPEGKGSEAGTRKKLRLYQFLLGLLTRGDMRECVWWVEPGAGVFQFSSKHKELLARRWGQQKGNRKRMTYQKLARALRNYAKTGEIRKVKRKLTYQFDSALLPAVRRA
In short: as §1

ELK3 = target: T6, ELK3 (Homo sapiens, UniProt P41970 1-407); conditions: protein: recombinant; tags: N-terminal GST; dsDNA, one strand shown
T6 sequence: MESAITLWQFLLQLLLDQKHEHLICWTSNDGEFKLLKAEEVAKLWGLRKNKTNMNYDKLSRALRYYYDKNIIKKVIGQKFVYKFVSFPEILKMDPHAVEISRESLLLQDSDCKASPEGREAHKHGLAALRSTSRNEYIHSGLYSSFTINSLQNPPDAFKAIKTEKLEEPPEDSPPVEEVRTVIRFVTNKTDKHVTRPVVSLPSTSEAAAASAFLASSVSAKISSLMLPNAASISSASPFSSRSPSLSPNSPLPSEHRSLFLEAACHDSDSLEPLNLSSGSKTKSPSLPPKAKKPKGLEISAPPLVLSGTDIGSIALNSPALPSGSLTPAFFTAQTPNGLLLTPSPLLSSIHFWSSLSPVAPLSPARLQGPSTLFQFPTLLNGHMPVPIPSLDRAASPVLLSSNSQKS
In short: as §1

ETV5 = ETV5 (Homo sapiens, UniProt P41161 1-510); conditions: protein: recombinant; tags: N-terminal GST; dsDNA, one strand shown
Sequence of ETV5 (P41161 whole entry): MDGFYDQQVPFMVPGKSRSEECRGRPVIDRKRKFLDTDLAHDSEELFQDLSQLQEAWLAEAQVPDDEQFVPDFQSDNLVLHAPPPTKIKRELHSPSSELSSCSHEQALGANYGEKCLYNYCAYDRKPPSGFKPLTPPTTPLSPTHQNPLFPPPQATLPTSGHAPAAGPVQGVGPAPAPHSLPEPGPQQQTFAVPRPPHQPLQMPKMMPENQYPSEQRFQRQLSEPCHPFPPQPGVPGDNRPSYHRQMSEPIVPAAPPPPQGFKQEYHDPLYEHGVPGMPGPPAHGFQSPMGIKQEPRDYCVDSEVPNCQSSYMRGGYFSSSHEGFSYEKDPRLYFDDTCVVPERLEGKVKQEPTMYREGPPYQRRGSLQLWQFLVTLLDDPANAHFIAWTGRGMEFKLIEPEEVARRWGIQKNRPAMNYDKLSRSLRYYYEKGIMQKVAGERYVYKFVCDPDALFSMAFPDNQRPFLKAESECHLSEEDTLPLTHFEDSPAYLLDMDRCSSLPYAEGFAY
In short: as §1

HSF1 = HSF1 (Homo sapiens, UniProt Q00613 1-529); conditions: protein: recombinant; tags: N-terminal GST; chain copies: 3; dsDNA, one strand shown
Sequence of HSF1 (Q00613 whole entry): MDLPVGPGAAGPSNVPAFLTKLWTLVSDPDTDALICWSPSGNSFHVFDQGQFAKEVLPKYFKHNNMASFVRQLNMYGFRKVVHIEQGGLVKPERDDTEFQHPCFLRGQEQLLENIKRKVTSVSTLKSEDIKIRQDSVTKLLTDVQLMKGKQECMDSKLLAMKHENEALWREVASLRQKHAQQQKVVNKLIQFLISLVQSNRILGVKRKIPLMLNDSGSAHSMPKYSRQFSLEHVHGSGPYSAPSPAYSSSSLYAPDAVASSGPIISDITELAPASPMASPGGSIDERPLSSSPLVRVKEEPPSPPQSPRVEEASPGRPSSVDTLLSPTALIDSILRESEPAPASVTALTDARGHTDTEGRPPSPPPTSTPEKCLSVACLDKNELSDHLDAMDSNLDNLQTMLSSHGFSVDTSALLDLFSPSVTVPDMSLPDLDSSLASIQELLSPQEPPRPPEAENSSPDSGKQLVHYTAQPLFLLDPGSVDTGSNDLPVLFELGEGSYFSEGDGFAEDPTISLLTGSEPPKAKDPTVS
In short: as §1

SPIC = target: T7, SPIC (Homo sapiens, UniProt Q8N5J4 1-248); conditions: protein: recombinant; tags: N-terminal GST; dsDNA, one strand shown
T7 sequence: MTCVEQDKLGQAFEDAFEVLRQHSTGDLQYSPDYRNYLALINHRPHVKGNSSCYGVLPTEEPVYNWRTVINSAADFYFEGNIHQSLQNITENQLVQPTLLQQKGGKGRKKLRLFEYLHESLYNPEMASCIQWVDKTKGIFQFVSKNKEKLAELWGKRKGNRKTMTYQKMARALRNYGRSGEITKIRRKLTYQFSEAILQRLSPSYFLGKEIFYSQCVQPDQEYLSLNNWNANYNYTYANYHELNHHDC
In short: as §1

ELF4 = ELF4 (Homo sapiens, UniProt Q99607 1-663); conditions: protein: recombinant; tags: N-terminal GST; dsDNA, one strand shown
Sequence of ELF4 (Q99607 whole entry): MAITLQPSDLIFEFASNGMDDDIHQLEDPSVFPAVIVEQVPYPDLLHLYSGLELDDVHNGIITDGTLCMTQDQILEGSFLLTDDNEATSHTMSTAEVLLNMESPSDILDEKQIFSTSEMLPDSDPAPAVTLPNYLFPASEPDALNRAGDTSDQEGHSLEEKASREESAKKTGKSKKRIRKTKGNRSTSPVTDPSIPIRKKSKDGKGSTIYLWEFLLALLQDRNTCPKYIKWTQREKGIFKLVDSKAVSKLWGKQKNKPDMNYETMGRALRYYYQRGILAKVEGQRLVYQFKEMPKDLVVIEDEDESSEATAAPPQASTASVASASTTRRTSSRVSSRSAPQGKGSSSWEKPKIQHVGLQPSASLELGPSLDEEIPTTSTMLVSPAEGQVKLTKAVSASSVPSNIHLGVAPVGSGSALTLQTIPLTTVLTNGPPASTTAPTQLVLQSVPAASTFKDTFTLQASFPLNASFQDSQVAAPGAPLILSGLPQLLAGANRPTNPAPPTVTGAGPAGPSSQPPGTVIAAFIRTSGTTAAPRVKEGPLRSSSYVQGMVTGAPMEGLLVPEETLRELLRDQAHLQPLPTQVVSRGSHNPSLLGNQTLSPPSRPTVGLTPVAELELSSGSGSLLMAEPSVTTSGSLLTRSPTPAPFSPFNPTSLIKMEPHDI
In short: as §1

ELK4 = target: T8, ELK4 (Homo sapiens, UniProt P28324-2 1-405); conditions: protein: recombinant; tags: N-terminal GST; dsDNA, one strand shown
T8 sequence: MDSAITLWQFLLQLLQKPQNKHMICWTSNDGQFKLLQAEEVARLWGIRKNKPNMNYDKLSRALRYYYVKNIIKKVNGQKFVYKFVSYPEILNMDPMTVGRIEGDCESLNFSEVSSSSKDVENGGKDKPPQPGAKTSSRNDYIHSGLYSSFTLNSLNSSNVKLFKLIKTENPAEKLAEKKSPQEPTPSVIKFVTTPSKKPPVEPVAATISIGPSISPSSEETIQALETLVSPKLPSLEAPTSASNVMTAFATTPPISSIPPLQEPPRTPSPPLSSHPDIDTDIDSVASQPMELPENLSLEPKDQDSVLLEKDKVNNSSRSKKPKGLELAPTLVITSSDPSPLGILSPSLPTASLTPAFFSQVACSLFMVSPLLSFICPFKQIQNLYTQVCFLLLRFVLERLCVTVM
In short: as §1

CRX = CRX (Homo sapiens, UniProt O43186 1-299); conditions: protein: recombinant; tags: N-terminal GST; dsDNA, one strand shown
Sequence of CRX (O43186 whole entry): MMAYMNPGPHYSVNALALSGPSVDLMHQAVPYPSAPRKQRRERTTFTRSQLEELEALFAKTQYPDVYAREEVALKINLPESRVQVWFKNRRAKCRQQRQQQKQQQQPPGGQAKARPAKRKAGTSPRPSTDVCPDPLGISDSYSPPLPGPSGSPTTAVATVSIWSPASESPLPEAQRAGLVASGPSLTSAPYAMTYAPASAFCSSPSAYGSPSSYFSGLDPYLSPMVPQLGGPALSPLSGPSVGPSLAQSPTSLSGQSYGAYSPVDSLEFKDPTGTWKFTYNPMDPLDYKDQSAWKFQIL
In short: as §1

ETV1 = ETV1 (Homo sapiens, UniProt P50549 1-477); conditions: protein: recombinant; tags: N-terminal GST; dsDNA, one strand shown
Sequence of ETV1 (P50549 whole entry): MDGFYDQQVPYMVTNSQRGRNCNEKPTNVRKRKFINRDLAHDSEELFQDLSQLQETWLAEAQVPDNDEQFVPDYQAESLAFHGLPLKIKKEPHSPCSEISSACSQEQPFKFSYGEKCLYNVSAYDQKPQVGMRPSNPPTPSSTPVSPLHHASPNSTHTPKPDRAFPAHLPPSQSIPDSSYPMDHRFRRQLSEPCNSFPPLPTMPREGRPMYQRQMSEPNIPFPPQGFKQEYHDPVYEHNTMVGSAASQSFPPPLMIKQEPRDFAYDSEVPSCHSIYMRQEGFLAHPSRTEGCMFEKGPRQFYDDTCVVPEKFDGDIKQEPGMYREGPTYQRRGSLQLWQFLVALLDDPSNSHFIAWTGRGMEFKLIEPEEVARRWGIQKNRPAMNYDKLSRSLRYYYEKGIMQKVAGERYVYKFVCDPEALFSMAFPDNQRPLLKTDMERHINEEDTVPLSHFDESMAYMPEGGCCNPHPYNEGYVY
In short: as §1

GATAAT
binding signal (FLI1): 1.04 fold enrichment (6-mer frequency, TF over GST control) | binding signal (ELK1): 1.05 fold enrichment (6-mer frequency, TF over GST control) | binding signal (GABPA): 1.13 fold enrichment (6-mer frequency, TF over GST control) | binding signal (ERG): 1.03 fold enrichment (6-mer frequency, TF over GST control) | binding signal (ELF1): 1.02 fold enrichment (6-mer frequency, TF over GST control) | binding signal (EHF): 1.09 fold enrichment (6-mer frequency, TF over GST control) | binding signal (SPI1): 1.09 fold enrichment (6-mer frequency, TF over GST control) | binding signal (SPIB): 1.12 fold enrichment (6-mer frequency, TF over GST control) | binding signal (ELK3): 1.12 fold enrichment (6-mer frequency, TF over GST control) | binding signal (ETV5): 1.05 fold enrichment (6-mer frequency, TF over GST control) | binding signal (HSF1): 1.98 fold enrichment (6-mer frequency, TF over GST control) | binding signal (SPIC): 1.27 fold enrichment (6-mer frequency, TF over GST control) | binding signal (ELF4): 1.1 fold enrichment (6-mer frequency, TF over GST control) | binding signal (ELK4): 1.09 fold enrichment (6-mer frequency, TF over GST control) | binding signal (CRX): 2.88 fold enrichment (6-mer frequency, TF over GST control) | binding signal (ETV1): 1.14 fold enrichment (6-mer frequency, TF over GST control)
